{"source": "PubChem BioAssay (NCI)", "note": "This is part of a sample that, as a whole, favours compounds with a hit. Of some 83,000 tested, about 20% had one in any assay.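 Results are percent growth after 48 hours of single-concentration exposure. 100 means growth as in untreated cells, lower positive values show inhibition; negative values down to -100 show cell death.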 A number with no mark means an inactive call. Calls of active or inactive are those of the source. Rule for the calls: active = growth percent below 10; inactive = the rest."}
{"system": "MDA-MB-468 breast", "test": "NCI-60 one-dose screen, 48 h (100 = growth as untreated, 0 = no growth, -100 = all killed)", "conditions": "10 µM unless noted"}
{"smiles": "Nc1nc(N)c2c(n1)NC(c1cccc(Nc3ccnc4cc(C(F)(F)F)ccc34)c1)CC(c1ccc(F)cc1)=N2", "note": "(stereo not given)", "growth": "18%"}
{"smiles": "O=C(O)CSCC(=O)Nc1cc(C(F)(F)F)ccc1Cl", "growth": "105%"}
{"smiles": "CCOC(=O)c1sc2ncnc(Nc3ccc4c(cnn4C(=O)Nc4ccccc4)c3)c2c1C", "growth": "78.1%"}
{"smiles": "N#Cc1cccc(-c2c(-c3ccc4ccccc4c3)oc3ccccc3c2=O)c1", "growth": "3.16% (active)"}
{"smiles": "COc1cc(OC)cc(C(=O)Nc2cccc(C#Cc3cccc4[nH]nc(N)c34)c2)c1", "growth": "31.8%"}
{"smiles": "O=[N+]([O-])/C(=C/c1ccccc1)c1ccccc1", "growth": "99%"}
{"smiles": "CCC(O)CC(CC)CO", "note": "(stereo not given)", "growth": "113%"}
{"smiles": "Cn1ccnc1C(=O)/C=C/c1ccc(CC(=O)Nc2ccc(F)cc2)cc1", "growth": "-4.62% (active)"}
{"smiles": "O=C1OC(c2ccc(Cl)c(Cl)c2)=C/C1=C/c1cccc([N+](=O)[O-])c1", "growth": "92.3%"}
{"smiles": "COc1ccc(Cn2c(C(N)=O)cc3c2-c2nc(N)ncc2CCC3)cc1", "growth": "82.1%"}
{"smiles": "COc1ccc2c(c1)N(CCO)C1=C(C(=O)OC1)C2c1ccc(OC)c(OC)c1", "note": "(stereo not given)", "growth": "0.0938% (active)"}
{"smiles": "Oc1ccc2c(c1)CCc1ccccc1-2", "growth": "105%"}
{"smiles": "CCOC(=O)c1c(NCC(=O)Nc2ccc(Br)cc2)sc2c1CCCC2", "growth": "7.05% (active)"}
{"smiles": "O=C1Nc2ccccc2/C1=C/c1cn(C[C@@H](O)Cn2c3ccccc3c(=O)c3ccccc32)c2ccccc12", "growth": "79.6%"}
{"smiles": "COC(=O)[C@H]1CCCN1C(=O)[C@H]1CCCN1C(=O)[C@@H](Cc1c[nH]c2ccccc12)NC(=S)Nc1cc(C(F)(F)F)cc(C(F)(F)F)c1", "growth": "21%"}
{"smiles": "CCOc1cc(F)c([N+](=O)[O-])cc1[N+](=O)[O-]", "growth": "-35.2% (active)"}
{"smiles": "COc1ccc2[nH]cc(/C=N/Nc3ccnc4cc(Cl)ccc34)c2c1", "growth": "-80.8% (active)"}
{"smiles": "CCN1CCN(c2nc(NNC(=O)Cc3ccccc3)nc(N3CCN(C(c4ccccc4)c4ccccc4)CC3)n2)CC1", "growth": "12.2%"}
{"smiles": "CC(C)C1=C[C@@]23CC[C@H]4[C@](C)(COCCC#N)CCC[C@]4(C)[C@H]2C[C@@H]1[C@@H]1[C@H]3[C@@H](OCCC#N)CC[C@@H]1OCCC#N", "growth": "-4.51% (active)"}
{"smiles": "O=C(Nc1nc(-c2ccccc2)cs1)c1cc(-c2ccc(Br)cc2)nc2ccccc12", "growth": "35.2%"}
{"smiles": "CC[C@@H](C)/C=C(C)/C=C/C(=O)c1c(O)c(-c2ccc(O)cc2)cn(OC2CC(=O)CCC(C)OC(=O)CC2O)c1=O", "note": "(stereo not given in full)", "growth": "-29.9% (active)"}
{"smiles": "CSc1nc2c(c(=O)[nH]1)C(c1ccc(Cl)cc1)C1=C(N2)/C(=C/c2ccc(Cl)cc2)CNC1", "note": "(stereo not given)", "growth": "48.4%"}
{"smiles": "O=C(CCN1CCCC1)Nc1ccc2c(Nc3ccc(Br)cc3)c3ccccc3nc2c1", "growth": "39.5%"}
{"smiles": "O=C(/C=C/C12c3ccccc3C(c3ccccc31)C1C(=O)NC(=O)C12)c1ccc(I)cc1", "note": "(stereo not given)", "growth": "51.2%"}
{"smiles": "Cc1nc2sc(C(=O)Nc3cccc(Br)c3)c(N)c2cc1C(=O)c1ccc(C(F)(F)F)cc1", "growth": "90.6%"}
{"smiles": "Oc1cccc2ccc(N/N=C/c3cc(CN4CCOCC4)c(O)c4ncccc34)nc12", "growth": "-24.6% (active)"}
{"smiles": "CC(=O)N1N=C(c2ccc(C)cc2)CC1c1cn(-c2ccccc2)nc1-c1cccc(Nc2ccnc3cc(Cl)ccc23)c1", "note": "(stereo not given)", "growth": "9.76% (active)"}
{"smiles": "Cc1cc(O)c(C2=NN(c3ccc(S(N)(=O)=O)cc3)C(/C=C/c3ccccc3)C2)cc1Cl", "note": "(stereo not given)", "growth": "43.3%"}
{"smiles": "Cn1c2ccc(Cl)cc2c2nn(C(=O)c3ccccc3)c(=O)nc21", "growth": "103%"}
{"smiles": "C=C[C@]1(C)C=C2CC[C@@H]3C(C)(C)C(=O)CC[C@@]3(C)[C@@H]2CC1", "growth": "110%"}
{"smiles": "CCN1C(=S)N(CC)C2C1NN=C1SC(c3ccccc3)=CC(=O)N12", "note": "(stereo not given)", "growth": "92.6%"}
{"smiles": "CCCSc1nc(Nc2ccc(/C(C)=N\\NC(N)=S)cc2)c(C#N)c(-c2ccc(OC)cc2)n1", "growth": "93.1%"}
{"smiles": "O=C(c1ccccc1)C(Br)C(Br)c1cccc([N+](=O)[O-])c1", "note": "(stereo not given)", "growth": "-66.4% (active)"}
{"smiles": "c1ccc(/C(=N\\N=C(/c2ccccc2)c2cccs2)c2cccs2)cc1", "growth": "105%"}
{"smiles": "CCCCn1c2cc(OCc3cn(-c4ccc(Cl)cc4)nn3)ccc2c2ccnc(C)c21", "growth": "22.3%"}
{"smiles": "C=C1C(=O)O[C@H]2[C@H]1CC/C(COC(=O)/C=C\\C(=O)NCc1ccc(Cn3c(=O)sn(CCCCl)c3=O)cc1)=C\\CC[C@@]1(C)O[C@@H]21", "growth": "40.3%"}
{"smiles": "CCN(CC)c1ccc2cc(C(Nc3ccc(C)cc3)c3nnnn3C(C)(C)C)c(=O)oc2c1", "note": "(stereo not given)", "growth": "105%"}
{"smiles": "O=C(O)c1ccccc1C(=O)c1cccc2c(F)cccc12", "growth": "104%"}
{"smiles": "CCCC(=O)OCC1OC(n2cnc3c(=S)nc[nH]c32)C(OC(=O)CCC)C1OC(=O)CCC", "note": "(stereo not given)", "growth": "70.8%"}
{"smiles": "COc1cc(-c2nc3occn3c2-c2ccnc(NCCCNS(=O)(=O)c3ccccc3)n2)ccc1F", "growth": "5.92% (active)"}
